ERAP1 HTS inh: human ERAP1 aminopeptidase inhibitors, primary screen, biochemical, single point, plate reader; Endoplasmic reticulum aminopeptidase 1 (Homo sapiens), Q9NZ08; recombinant ERAP1, Leu-AMC fluorescence, 60 min; inhibition, % at 10.7 µM; 0.15% of 340,000 active;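 active = mean replicate inhibition of at least 30%, or all replicates individually reaching that 30% level; inactive = mean below 30% and not every replicate reaching it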;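 also: 0% = neutral control wells and 100% = L-leucinethiol positive control wells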
ERp5 block: inhibitors of ERp5-driven insulin aggregation, primary screen, biochemical, turbidity, absorbance 650 nm, single point. Protein disulfide-isomerase A6 (Homo sapiens), Q15084. 90 min. inhibition, % at 9.99 µM. 0.05% of 350,000 active. AID 651711, 2012;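 active = mean replicate inhibition above about 25%, with every replicate also reaching it, limit read from the data, passing the limit was not always enough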
AF4-AF9 inh: inhibitors of AF4 peptide binding to AF9, primary screen, biochemical, AlphaScreen, biotin-AF4 peptide, FLAG-AF9, single point; inhibition, % at 10 µM; 0.47% of 350,000 active; Protein AF-9 (Homo sapiens), P42568;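 active = every replicate reaching a set inhibition limit, whatever the replicate mean, cut at about 25% in these data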;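 also: 0% = plate neutral control median and 100% = total signal loss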
PDI turbidity: inhibitors of human PDI, primary screen, biochemical, turbidity, single point, plate reader | PDI insulin aggregation turbidity, A650, 90 min | inhibition, % at 10 µM | AID 588391, 2011 | 0.052% of 350,000 active;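 active = mean inhibition across replicates of 30% or more, whatever share of single replicates reach that level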
Target sequence (P07237 whole entry, looked up): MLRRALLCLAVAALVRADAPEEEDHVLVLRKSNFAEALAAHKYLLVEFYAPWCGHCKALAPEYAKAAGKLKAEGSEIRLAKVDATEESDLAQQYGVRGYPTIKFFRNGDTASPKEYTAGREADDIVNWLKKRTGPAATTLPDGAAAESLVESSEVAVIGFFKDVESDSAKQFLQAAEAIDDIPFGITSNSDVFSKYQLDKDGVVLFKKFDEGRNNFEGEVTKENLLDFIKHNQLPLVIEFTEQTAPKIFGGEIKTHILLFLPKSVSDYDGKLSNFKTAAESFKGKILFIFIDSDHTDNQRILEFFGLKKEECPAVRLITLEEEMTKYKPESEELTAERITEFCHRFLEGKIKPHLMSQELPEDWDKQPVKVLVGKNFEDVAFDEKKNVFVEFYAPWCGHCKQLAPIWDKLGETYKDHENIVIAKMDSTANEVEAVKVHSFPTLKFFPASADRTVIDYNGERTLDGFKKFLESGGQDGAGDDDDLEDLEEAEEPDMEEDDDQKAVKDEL
DENV2 CPE rescue: inhibitors of DENV2 cytopathic effect, primary screen, cell-based, plate reader, single concentration | DENV2-infected cells, cytopathic effect rescue | CPE inhibition, % at 9.99 µM | 1.7% of 350,000 active; in the data active = CPE inhibition above about 20%, passing the limit was not always enough; tested in BHK-21 cells;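 also: 0% = median of neutral control wells and 100% = median of positive control wells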
An asterisk follows results filed as active; ? = inconclusive; · = no result shown; ! = not confirmed by another sample. Sampled rows, rich in hits. Any-hit rate of the full collection: about 1.8%.

SMILES | ERAP1 HTS inh | ERp5 block | AF4-AF9 inh | PDI turbidity | DENV2 CPE rescue
COCC(=O)N1CCC2(CC1)CN(C(=O)Nc1ccccc1F)[C@H](CO)c1[nH]c3cc(OC)ccc3c12 | -1 | -1 | 0 | · | 25*
C[C@@H]1CN([C@H](C)CO)C(=O)Cc2cc(NC(=O)C3CCCCC3)ccc2O[C@@H]1CN(C)Cc1ccccc1 | 0 | 4 | 3 | · | -7
C[C@@H]1CN([C@H](C)CO)C(=O)c2cc(Br)cnc2O[C@H]1CN(C)S(=O)(=O)c1ccc(F)cc1 | 3 | -3 | 0 | · | -1
O=C(C[C@@H]1C=C[C@@H](NC(=O)Cc2ccccn2)[C@H](CO)O1)NCCCN1CCOCC1 | 2 | -1 | -1 | · | 38*
COC(=O)[C@H]1[C@H](CO)[C@H]2Cn3c(ccc(-c4ccccc4)c3=O)[C@H]2N1CC1CCCCC1 | 0 | -7 | 6 | · | 45*
COc1ccc(NC(=O)N(C)C[C@@H]2OCc3cnnn3CCCC(=O)N([C@@H](C)CO)C[C@@H]2C)cc1 | 0 | 1 | 0 | · | 24*!
CCCCCCCCCCCCCCCC[n+]1cccc2ccccc21 | 108* | 8 | 26* | 6 | -4
O=C(NCC[C@@H]1CC[C@@H](NS(=O)(=O)c2ccc(F)cc2)[C@@H](CO)O1)Nc1ccc(Cl)cc1 | 1 | 6 | 6 | · | -6
O=C(CC(F)(F)F)N1C[C@@H]2[C@H](c3ccccc31)[C@@H](CO)N2C(=O)C1CC1 | 1 | 1 | -1 | · | 36*
C/C=C/[C@@H](CC(=O)N1Cc2ccccc2C[C@H]1CO)[Si](C)(C)c1ccc(OC)cc1 | 4 | 6 | 0 | · | 39*
CC(=O)NC(Cc1ccccc1)C(=O)O (stereo unspecified) | -1 | 5 | -2 | · | 56*
CC(C)N1CCN(c2ccc(OC[C@H]3CO[C@](Cn4cncn4)(c4ccc(Cl)cc4Cl)O3)cc2)CC1 | -2 | -4 | 36* | 4 | -2
O=C(CCN1CCCCC1)N[C@H]1CC[C@H](CCn2cc(-c3cccc(F)c3)nn2)O[C@H]1CO | -2 | 2 | 0 | · | -6
CN(C)CC#Cc1ccc([C@@H]2[C@@H](CO)N3CCCCN(CC4CC4)C[C@H]23)cc1 | 0 | -4 | 16 | · | -5
C/C=C/c1ccc2c(c1)O[C@@H](CN(C)C(=O)Cc1cccnc1)[C@H](C)CN([C@@H](C)CO)S2(=O)=O | 1 | -3 | -1 | · | 0
Cc1ccc2nc3c(cc(C(N)=S)c(=N)n3CCCOC(C)C)c(=O)n2c1 | 33* | 4 | -1 | -1 | ·
C[C@@H]1CN([C@@H](C)CO)C(=O)c2cc(NC(=O)NC3CCCCC3)ccc2O[C@@H]1CN(C)CC1CCCCC1 | 1 | 3 | 1 | · | 60*
C[C@H]1CN([C@@H](C)CO)C(=O)Cc2cc(NC(=O)Nc3ccccc3)ccc2O[C@H]1CN(C)S(=O)(=O)c1cccs1 | -5 | 0 | 3 | · | 33*
CCOC(=O)c1nnn(CC(=O)Nc2ccccc2)c1C(=O)OCC | 43* | 3 | 0 | -16 | -2
O=S(=O)(Cc1ccccc1)N1CCCCN2[C@@H](CO)[C@@H](c3ccc(-c4ccccc4)cc3)[C@@H]2C1 | 3 | -6 | 1 | · | -4
CC(C)NC(=O)Nc1ccc2c(c1)CC(=O)N([C@@H](C)CO)C[C@@H](C)[C@H](CN(C)S(=O)(=O)c1ccc(F)cc1)O2 | -1 | -1 | -1 | · | 45*
O=C(C[C@H]1CC[C@H]2[C@@H](COC[C@H](O)CN2C(=O)c2ccccc2F)O1)N1CCN(c2ccccc2)CC1 | -1 | 0 | 3 | · | -6
COC(=O)CNC(=O)C1Nc2ccccc2C2C=CCC12 (stereo unspecified) | -2 | 0 | 6 | 15 | 15
CCOC(=O)C1=C(C)NC(=O)NC1c1ccc(N(C)C)cc1 (stereo unspecified) | -3 | 5 | 6 | -4 | 70*
CCCN1[C@@H]2c3ccc(C4=CCCC4)c(=O)n3C[C@@H]2[C@@H](CO)[C@@H]1C(=O)OC | 3 | 5 | -2 | · | -5
SMILES | ERAP1 HTS inh | ERp5 block | AF4-AF9 inh | PDI turbidity | DENV2 CPE rescue
C[C@@H]1CN([C@H](C)CO)C(=O)c2cc(NS(C)(=O)=O)ccc2O[C@@H]1CN(C)S(=O)(=O)c1ccc(F)cc1 | 1 | -6 | -2 | · | ·
Cc1noc(C)c1S(=O)(=O)Nc1ccc2c(c1)C(=O)N([C@@H](C)CO)C[C@H](C)[C@@H](CN(C)Cc1ccncc1)O2 | 1 | 9 | -2 | · | 6
COc1cccc(C#Cc2ccc3c(c2)[C@H]2[C@H](CCN2S(=O)(=O)c2cccc(OC)c2)[C@H](CO)N3)c1 | 2 | -7 | -1 | · | 38*
C[C@H](CO)N1C[C@H](C)[C@H](CN(C)C(=O)Nc2ccc(C(F)(F)F)cc2)Oc2ccc(NC(=O)NC3CCCCC3)cc2CC1=O | -4 | -5 | 0 | · | -5
Cc1cc(C)c2sc(C)[n+](CCCS(=O)(=O)[O-])c2c1 | 97* | 1 | -5 | -2 | -1
COc1ccc(NC(=O)Nc2ccc3c(c2)C(=O)N([C@@H](C)CO)C[C@H](C)[C@@H](CN(C)C(=O)Nc2c(C)noc2C)OCCCC[C@H](C)O3)cc1 | 1 | 1 | 3 | · | 7
C[C@H](CO)N1C[C@H](C)[C@@H](CN(C)Cc2ccc3c(c2)OCO3)Oc2ccc(NS(=O)(=O)c3cn(C)cn3)cc2CC1=O | · | · | · | · | 45*
C[C@@H]1CCCCO[C@@H](CN(C)C(=O)C2CCCCC2)[C@H](C)CN([C@H](C)CO)C(=O)c2cc(NC(=O)Nc3cccc4ccccc34)ccc2O1 | -2 | -4 | -2 | · | 23*
Nc1ccc(N2CCN(c3ccc(Cl)c(Cl)c3)CC2)cc1 | 2 | 4 | 27* | -6 | 2
COc1ccc(S(=O)(=O)N(C)C[C@H]2Oc3ccc(NC(=O)CCC(F)(F)F)cc3CC(=O)N([C@H](C)CO)C[C@H]2C)cc1 | -2 | 3 | -3 | · | 1
Cc1nc2ccc3nc(NC(=O)C4COc5ccccc5O4)sc3c2s1 (stereo unspecified) | 0 | 0 | 48* | -5 | ?
CO[C@H]1CN(C)C(=O)c2cc(NC(=O)Nc3ccccc3F)ccc2OC[C@@H](C)N(C)C[C@@H]1C | 0 | -2 | -2 | · | 3
O=S1(=O)CC(N2CCSCC2)CN1Cc1cn(Cc2ccc(Cl)cc2)nn1 (stereo unspecified) | · | 0 | -1 | · | -5
COc1ccc(-c2ccc3c(c2)[C@H]2[C@H](CCN2S(=O)(=O)c2ccc(OC)cc2)[C@H](CO)N3C)cc1 | 1 | -2 | 0 | · | 3
CCCNC(=O)[C@H]1[C@H](CO)[C@H]2Cn3c(ccc(C4=CCCC4)c3=O)[C@@H]1N2S(C)(=O)=O | · | · | 0 | · | ·

High-throughput results: PubChem BioAssay, Broad Institute
